# Active and inactive are the calls of the source.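 Rule for the calls: active = high combined rank on largest and smallest cell-count-weighted shift across three tests, rank score above 45, floors 50 and 25 (some results past the limit were not filed as active); inactive = the rest.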
# Experiment: activators of LNCaP cell differentiation, retest, confirmation, side scatter shift, flow cytometry (AID 1069);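 note: LNCaP human prostate cancer cells in low-serum medium with charcoal-stripped FBS; percent of cells with raised granularity gated so DMSO controls show 10%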
# Details: 4 d, stronger effect = higher value
SMILES,side scatter shift (at 100 µM),"side scatter shift (side scatter shift, at 10 µM)"
CCCc1ccc(Oc2cn[nH]c2-c2ccc(O)c(C)c2O)cc1,40% (inactive),4.85%
CCOc1cccc2cc(-c3cn4cc(C)ccc4n3)c(=O)oc12,43.1% (active),2.1%
Cc1ccccc1CS(=O)(=O)CCC(=O)NCCCN1CCN(c2ccccc2F)CC1,56.5% (active),6.05%
CC(C)(C)OC(=O)N1CCC(C(=O)N2CCCCCC2)CC1,16.1% (inactive),7.5%
Cc1cc(C)nc(N2CCC(C(=O)Nc3ccc(Oc4ccccc4)cc3)CC2)n1,44.1% (inactive),3.05%
CCOC(=O)C1CCN(c2nc3ccccc3nc2C(C#N)C(=O)OCCOC)CC1 (centres undefined),11.8% (inactive),3.1%
CCCS(=O)(=O)N1CCCC(C(=O)NCCCN2CCN(c3ccc(F)cc3)CC2)C1 (centres undefined),8.2% (inactive),12.3%
CCOC(=O)c1ccccc1NC(=O)Cn1c(-c2nonc2N)nc2ccccc21,30.6% (active),27.1%
O=C(c1ccccc1)c1ccc(N2CCNCC2)cc1,63% (active),7.95%
CC(C)(C)C1CCc2onc(C(=O)Nc3cnn(Cc4ccc(F)cc4)c3)c2C1 (centres undefined),25.8% (inactive),3.7%
CCOC(=O)N1CCN(CC(=O)Nc2cc(C)nn2-c2nc3ccccc3s2)CC1,19.3% (inactive),2.6%
Cc1cc(NC(=O)c2noc3c2CCc2ccccc2-3)n(-c2ccccc2)n1,21.9% (inactive),12.4%
COc1cccc(-c2cc(C(=O)N3CCN(C(c4ccccc4)c4ccccc4)CC3)no2)c1,9.8% (inactive),2.7%
CCc1ccc(-c2nc(CN3CCC(C(=O)N4CCN(c5ccccn5)CC4)CC3)c(C)o2)cc1,30% (inactive),32.4%
Cc1ccccc1-c1nc(CN2CCC(C(=O)NCCCN3CCOCC3)CC2)c(C)o1,78.9% (active),13.4%
CCCCOc1ccccc1NC(=O)Cn1c(-c2nonc2N)nc2ccccc21,19.2% (inactive),17.4%
CCOC(=O)N1CCC(NC(=O)c2cc3c(-c4ccc(Cl)cc4)nn(C)c3s2)CC1,22.5% (inactive),6.9%
COc1ccccc1N1CCN(C(=O)CCn2c(=O)[nH]c3ccsc3c2=O)CC1,19.4% (inactive),1.7%
CC(C)N1CCC2(CC1)N=C(c1ccc3c(c1)OCO3)CC(c1cc(Cl)ccc1O)N2 (centres undefined),26.1% (inactive),18.8%

SMILES,side scatter shift (at 100 µM),"side scatter shift (side scatter shift, at 10 µM)"
CCOC(=O)N1CCN(C(=O)CCc2c(C)nc3c(c(C)nn3-c3ccc(C)c(C)c3)c2C)CC1,0% (inactive),6.6%
O=C(NCCc1c[nH]c2ccccc12)C(F)(F)C(F)F,9% (inactive),5.05%
O=C(CSc1c[nH]c2ccccc12)N1CCOCC1,11.4% (inactive),4.25%
CCOc1ccc(-n2cc(C(=O)N3CCC(C)CC3)c3cc(OC)c(OC)cc3c2=O)cc1,16.3% (inactive),18.7%
CCN1CCN(C(c2cccs2)C(C)NS(=O)(=O)c2ccc(Br)cc2)CC1 (centres undefined),82.4% (inactive),17.8%
CCc1ccc(-c2nc(CN3CCC(C(=O)NCc4ccco4)CC3)c(C)o2)cc1,20% (inactive),16.5%
O=C(Cn1c(=O)[nH]c2ccsc2c1=O)NC1CCCCCC1,2.5% (inactive),5.85%
Cc1ccccc1-c1nc(CN2CCC(C(=O)O)CC2)c(C)o1,3.7% (inactive),1.25%
COc1ccc(CCn2c(=N)c(C(=O)NCc3ccco3)cc3c(=O)n4ccccc4nc32)cc1,59.4% (inactive),4.85%
N=c1n(CCN2CCCCC2)c2ccccc2n1CC(O)COc1ccccc1 (centres undefined),20% (active),50.2%
COc1ccc(CCNC(=O)C2CCCN(Cc3nc(-c4ccccc4C)oc3C)C2)cc1OC (centres undefined),25% (inactive),5.4%
Cc1cc(=O)n2nc(N3CCCC3C(=O)NCc3ccccn3)sc2n1 (centres undefined),4% (inactive),7.1%
CCN1CCCC1CNC(=O)c1cc2c(-c3cccc(OC)c3)nn(C)c2s1 (centres undefined),40% (inactive),12.8%
O=C(c1ccc2c(c1)OCCO2)N1CCCCC1,7.7% (inactive),8.05%
CCOc1ccccc1NC(=O)c1nc[nH]c1C(=O)Nc1ccccc1OCC,40% (inactive),6.05%
CCOC(=O)c1[nH]c(C)c(C(=O)N2CCc3ccccc32)c1C,7.7% (inactive),15.4%
O=C(Nc1ccc2oc(Cc3ccc(Cl)cc3)nc2c1)c1cccnc1,17.6% (inactive),6.7%
CCOc1ccc(NC(=O)COc2nsnc2N2CCCCC2)cc1,8.7% (inactive),6.35%

# From PubChem BioAssay AID1069 (NMMLSC, 2008)
